Bioassay records (PubChem BioAssay)
A selection: hits, their analogues and other compounds. The true share with any hit is near 2.5%.
TDP-43 yeast inh: inhibitors of TDP-43 toxicity in yeast; TDP-43 expressing yeast growth rescue, BacTiter-Glo, 24 h; Potency, µM (top dose mostly 46.1 µM), for the others: top-dose growth rescue (activation), most hits filed as activators; 1.8% of 410,000 active; AID 652104; note: potency is the fitted concentration of half-maximal effect; % of control where 0% means no effect; nearly all actives have a fitted effect of over 50% in size
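Luminescence from BacTiter-Glo reports growth of TDP-43-expressing yeast after 24 hr at 30 deg C with compound. Cells were raffinose-pregrown to mid-log, then seeded in galactose medium at OD600=0.02.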
Mito fusion yeast: inhibitors of mitochondrial division or activators of mitochondrial fusion; 0.23% of 320,000 active; S. cerevisiae fusion-defective mutant growth rescue, CellTiterGlo 48 h; AID 485298; Potency, µM (series often up to 46.1 µM), inactives show at the top dose growth rescue (activation), actives largely listed as activators; note: potency is the fitted concentration of half-maximal effect; % of control where 0% means no effect; nearly all actives have a fitted effect of over 45% in size
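Temperature-sensitive fusion-defective S. cerevisiae (e.g. fzo1-1, mgm1-5) were grown with compound in YPEG medium (3% ethanol, 3% glycerol) for 48 hours at 37C. Growth rescue was measured as viability by CellTiterGlo luminescence after 10 minutes at ambient.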
CCT modulator: cytosolic chaperonin activity modulation | purified chaperonin ATPase assay, HTRF ADP detection, 30 min | activity change, % (no concentration beside the values), hits read low | 0.3% of 360,000 active; in the data active = activity change below about -30%; note: % is set by controls: 0 for no effect and ±100 for the full control effect
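We incubate TRiC, 40 or 20 nM final, with library compounds at 76 uM and 10 uM ATP for 30 min at 37 °C. ADP formed is detected with Transcreener HTRF reagents after 30 min at room temperature.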
Akt phos inh: blocks phosphorylation of Akt | Neuro2A IGF-stimulated pAkt S473 HTRF, 20 min; stronger effect = lower value | activity change, % for hits at 50 µM | 0.32% of 360,000 active | AID 651550; in the data active = activity change below about -80%; inconclusive = mostly about -51% to -80%; note: % is set by controls: 0 for no effect and ±100 for the full control effect
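Neuro2A cells (4,500/well, DMEM with 0.5% FBS) were treated with compound at a single 50 µM final concentration, stimulated with 6 nM IGF for 20 min at 37 °C, and lysed. Phospho-Akt Ser473 was read by HTRF as 665/615 ratio ×10^4.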
aSyn rescue: inhibitors of alpha-synuclein toxicity in yeast | Potency, µM (doses to about 46.1 µM), for the others: top-dose growth rescue (activation), hits mostly activators | 0.14% of 370,000 active | Yeast expressing alpha-synuclein, growth rescue, BacTiter-Glo, 24 h; note: potency is the fitted concentration of half-maximal effect; % of control where 0% means no effect; nearly all actives have a fitted effect of over 65% in size
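Screening used galactose-induced yeast with toxic alpha-synuclein levels, exposed to compound for 24 hr at 30 deg C. Cell growth, read with BacTiter-Glo luminescence, gave the measured signal.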
Anesthetic bind: binds horse apoferritin like a general anesthetic. P02791. apoferritin/1-aminoanthracene competitive binding, fluorescence. Potency, µM (highest dose often 77.5 µM), inactives show at the top dose activity change, negative = displacement, usual class: inhibitors. 0.074% of 350,000 active. AID 485281; note: potency is the fitted concentration of half-maximal effect; % is set by controls: 0 for no effect and ±100 for the full control effect; nearly all actives have a fitted effect of over 20% in size
Target sequence (P02791 2-175 limits assumed): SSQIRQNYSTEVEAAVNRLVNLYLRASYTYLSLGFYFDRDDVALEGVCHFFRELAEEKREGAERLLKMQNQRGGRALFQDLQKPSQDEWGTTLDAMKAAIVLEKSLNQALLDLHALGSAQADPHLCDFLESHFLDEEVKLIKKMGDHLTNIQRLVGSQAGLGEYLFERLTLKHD
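Horse-spleen apoferritin (10 uM) was mixed with 50% saturated 1-aminoanthracene in PBS, exposed to compounds for 10 min at room temperature, and read for fluorescence (ex 380 nm, em 535 nm). Competitive displacement was fitted with a four-parameter Hill equation.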
Starred values were filed as active, the others as inactive; [ ] = remark or other dose. Unless noted, calls come from the whole dose curve; as a rule, active = well fitted curve in the direction sought with a large enough effect; inconclusive = small, poorly fitted or top-dose-only effect, or another doubt; inactive = no such curve, though single readings can be large; an effect the other way counts as inactive or inconclusive.

Results for O=C(CSc1nccn1-c1cccc(Cl)c1)Nc1cccc2ccccc12 ?
TDP-43 yeast inh: 15.8µM*; Anesthetic bind: 2.0%

Results for NC(C(=O)O)c1ccc(P(=O)(O)O)cc1 (centres undefined) ?
Anesthetic bind: -3.6%

What do the screens show for `C(=N/Nc1nc(-c2ccccc2)cc(-c2ccccc2)n1)/c1cccnc1`?
TDP-43 yeast inh: 14.1µM*; Mito fusion yeast: inconclusive; CCT modulator: -3.1; Akt phos inh: inactive; aSyn rescue: 8.4%; Anesthetic bind: -1.0%

How did CCOC(=O)C(=CNNc1cccc(Cl)c1)C(=O)OCC do in these assays?
TDP-43 yeast inh: 11.2µM*; Mito fusion yeast: -2.1%; CCT modulator: 2.2; Akt phos inh: inactive; aSyn rescue: 27.4%; Anesthetic bind: inconclusive

How did COc1ccc(C(=O)O/N=C(/c2ccccc2)c2ccncc2)cc1OC do in these assays?
TDP-43 yeast inh: inconclusive; Mito fusion yeast: 2.0%; CCT modulator: 3.1; Akt phos inh: inactive; aSyn rescue: 0.6%; Anesthetic bind: -7.4%

How did N/C(=N\OC(=O)CCCc1ccccc1)c1ccc([N+](=O)[O-])cc1 do in these assays?
TDP-43 yeast inh: 22.4µM*; Mito fusion yeast: -1.1%; CCT modulator: -3.0; Akt phos inh: inactive; aSyn rescue: -5.7%; Anesthetic bind: -17.4%

Results for CCOc1ccc(C(=O)N(Cc2ccc(C(C)C)cc2)Cc2ccco2)cc1 ?
TDP-43 yeast inh: -5.3%; Anesthetic bind: 94.8%

Results for CC(C)([CH2][Sn]([CH2]C(C)(C)c1ccccc1)([CH2]C(C)(C)c1ccccc1)[O][Sn]([CH2]C(C)(C)c1ccccc1)([CH2]C(C)(C)c1ccccc1)[CH2]C(C)(C)c1ccccc1)c1ccccc1 ?
Anesthetic bind: -9.6%

How did O=S(=O)(c1ccccc1F)N1CCC(Oc2ccc(-n3cnnn3)cc2)CC1 do in these assays?
TDP-43 yeast inh: 12.6µM*; Mito fusion yeast: 10µM*; CCT modulator: -1.3; aSyn rescue: 23.8%; Anesthetic bind: 12.0%

How did Cc1c(C(=O)Nc2cccc(F)c2)oc2c1-c1nn(Cc3c(F)cccc3Cl)cc1CC2 do in these assays?
TDP-43 yeast inh: 6.1%; Anesthetic bind: 25.0%

How did O=C(O)c1ccc(SCc2ccccc2)nc1 do in these assays?
TDP-43 yeast inh: 12.6µM*; CCT modulator: -1.5; Akt phos inh: inactive; aSyn rescue: 7.1%

What do the screens show for `COC(=O)c1sccc1S(=O)(=O)N1CCN(c2cccc(C)c2)C(C)C1` (centres undefined)?
TDP-43 yeast inh: 14.1µM*; Anesthetic bind: -18.2%

How did C[C@@H]1O[C@H](O[C@@H]2C(O)[C@H](O)[C@@H](CO)O[C@H]2Oc2cc(O)c3c(=O)cc(-c4ccc(O)cc4)oc3c2)[C@H](O)[C@H](O)[C@H]1O (some centres undefined) do in these assays?
Anesthetic bind: 0.0%

Results for COc1ccc(OC)c(C2CC(=O)Nc3c2c(=O)n(C)c2ncnn32)c1 (centres undefined) ?
TDP-43 yeast inh: -16.9%; aSyn rescue: 0.6%; Anesthetic bind: 0.6%

Results for C=C(C)Cn1c(CCNC(=O)CCC)nc2ccccc21 ?
TDP-43 yeast inh: 7.7%; Mito fusion yeast: -4.4%; CCT modulator: -0.6; Akt phos inh: -103.6%*; aSyn rescue: -7.5%; Anesthetic bind: 4.6%

Results for CN(Cc1ccccc1)c1ncnc2c1nnn2C ?
TDP-43 yeast inh: 24.1%; Anesthetic bind: -15.8%

What do the screens show for `CSCC[C@H](NC(=O)[C@@H]1CCCN1C(=O)[C@H](CCCN=C(N)N)NC(=O)[C@H](CC(C)C)NC(=O)[C@@H]1CCCN1C(=O)[C@@H](NC(=O)[C@@H](N)CCC(N)=O)C(C)C)C(=O)N[C@H](C(=O)N[C@@H](Cc1ccc(O)cc1)C(=O)N[C@@H](CCCCN)C(=O)O)[C@@H](C)O`?
Anesthetic bind: 3.4%

What do the screens show for `O=C(COc1ccc2ccccc2c1Br)N1CCCC1`?
TDP-43 yeast inh: 11.2µM*; Mito fusion yeast: 2.6%; CCT modulator: -1.0; Akt phos inh: inactive; aSyn rescue: 4.8%; Anesthetic bind: -12.2%

How did CC#CCCCC(=O)Nc1cc(OC)nc(OC)n1 do in these assays?
TDP-43 yeast inh: 14.1µM*; Mito fusion yeast: -0.8%; CCT modulator: 0.0; Akt phos inh: inactive; aSyn rescue: 4.1%; Anesthetic bind: -10.4%

What do the screens show for `COc1ccc(Cl)cc1NC(=O)c1c(-c2ccccc2)noc1C`?
TDP-43 yeast inh: 0.0%; Mito fusion yeast: 4.7%; CCT modulator: 0.6; Akt phos inh: inactive; aSyn rescue: -7.3%; Anesthetic bind: -8.7%

What do the screens show for `COc1ccc(C(=O)c2oc3ccc(OC)cc3c2N)cc1`?
TDP-43 yeast inh: 11.2µM*; Mito fusion yeast: inconclusive; CCT modulator: 1.9; Akt phos inh: inactive; aSyn rescue: 0.5%; Anesthetic bind: -0.1%

How did COc1ccc(OCc2nnc3n2N=C(c2ccc(C)cc2)CS3)cc1 do in these assays?
TDP-43 yeast inh: 11.7%; Mito fusion yeast: 1.3%; CCT modulator: -0.8; Akt phos inh: inactive; aSyn rescue: 0.0%; Anesthetic bind: 11.2µM*

How did Cc1onc(-c2ccccc2Cl)c1C(=O)Nc1ccc(Br)cc1 do in these assays?
TDP-43 yeast inh: 11.2µM*; Mito fusion yeast: 13.6%; CCT modulator: -0.5; Akt phos inh: inactive; aSyn rescue: 1.7%; Anesthetic bind: -17.7%

What do the screens show for `CC(=O)Nc1cccc(-c2nc3ccccc3s2)c1`?
TDP-43 yeast inh: 8.91µM*; Mito fusion yeast: 16.9%; CCT modulator: 0.5; Akt phos inh: inactive; aSyn rescue: 8.0%; Anesthetic bind: -11.3%

Results for C/C(=N\NC(=O)c1cc(-c2cccs2)nc2ccccc12)c1ccccn1 ?
TDP-43 yeast inh: 22.4µM*; Mito fusion yeast: -4.9%; CCT modulator: 0.0; Akt phos inh: inactive; aSyn rescue: 14.1µM*; Anesthetic bind: -4.0%

What do the screens show for `Clc1ccc(-c2csc3ncnc(Cl)c23)cc1`?
TDP-43 yeast inh: 0.0%; Mito fusion yeast: -28.9%; CCT modulator: -0.3; Akt phos inh: inactive; aSyn rescue: -7.1%; Anesthetic bind: -12.4%

How did Cc1ccc(NC(=O)/C=C\C(=O)O)c([N+](=O)[O-])c1 do in these assays?
TDP-43 yeast inh: inconclusive; Mito fusion yeast: -1.7%; CCT modulator: 1.0; Akt phos inh: inactive; aSyn rescue: -6.0%; Anesthetic bind: -10.7%

How did O=C(CNC(=S)NC(=O)c1cccs1)c1ccccc1 do in these assays?
TDP-43 yeast inh: 21.3%; Mito fusion yeast: 16.4%; CCT modulator: -3.2; Akt phos inh: inactive; aSyn rescue: -7.2%; Anesthetic bind: -23.1%

How did Cc1ccc(Cn2ccnc2SCC(=O)NCc2ccccc2Cl)cc1 do in these assays?
TDP-43 yeast inh: 11.2µM*; Anesthetic bind: inconclusive

What do the screens show for `CCOc1ccc(NC(=O)CSc2nnc3c(n2)[nH]c2ccc(S(=O)(=O)N(C)C)cc23)cc1`?
aSyn rescue: -0.4%
